# DRD3 agonist = agonists of human D3 dopamine receptor | P35462 | D3R DiscoveRx beta-arrestin cells, luminescence, 90 min | max activation, % | 0.58% of 410,000 active | AID 652048; in the data active means max activation above about 30%
# Target sequence (P35462 whole entry, looked up): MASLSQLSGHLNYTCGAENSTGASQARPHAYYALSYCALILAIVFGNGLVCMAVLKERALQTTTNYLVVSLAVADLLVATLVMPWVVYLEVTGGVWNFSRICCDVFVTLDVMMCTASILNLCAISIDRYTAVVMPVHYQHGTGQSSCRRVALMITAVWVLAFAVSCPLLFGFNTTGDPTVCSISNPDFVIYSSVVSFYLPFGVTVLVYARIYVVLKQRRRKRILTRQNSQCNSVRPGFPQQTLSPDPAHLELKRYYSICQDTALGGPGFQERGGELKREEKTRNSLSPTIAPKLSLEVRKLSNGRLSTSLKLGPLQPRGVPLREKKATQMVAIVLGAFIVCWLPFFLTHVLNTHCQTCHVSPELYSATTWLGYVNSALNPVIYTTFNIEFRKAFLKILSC
#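 Agonist mode: compounds and dopamine controls were applied to plated cells for 90 min at 37 degrees C after an overnight attachment at 1500 cells/well. Luminescent read-out followed 30 - 60 minutes at room temperature with DiscoveRx detection reagent.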
# D1 potentiator = human D1 dopamine receptor positive modulation; 0.036% of 360,000 active; HEK293 TREx D1 cells, calcium flux, dopamine EC20 potentiation; AID 504651; potentiation, % at 10 µM; in the data active means potentiation above about 30%
# D1 antagonist = antagonists of human D1 dopamine receptor. P21728. HEK293 TREx D1 cells, calcium flux, dopamine EC80; stronger effect = lower value. activity change, negative = inhibition, % at 10 µM. 3.2% of 360,000 active; in the data active means activity change below about -30%
#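 Kinetic fluorescence of a calcium dye serves as the read-out. D1-expressing Hek293 Trex cells, induced overnight at 30 C, are exposed to compound for 180 s before an EC80 dopamine addition, then read 180 s further.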
# D3 antag = blocks the human D3 dopamine receptor; 2.5% of 360,000 active; P35462; max response, negative = inhibition, %; D3R cells, DiscoveRx beta-arrestin luminescence, antagonist mode; stronger effect = lower value; AID 652054; in the data active means max response below about -50%
#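 Cells expressing the human receptor were seeded at 1500 cells/well, incubated overnight at 37 degrees C in 5% CO2, then exposed to library compounds with dopamine controls for 90 minutes at 37 degrees C before luminescent detection.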
# D1 ag = human D1 receptor agonism | 1% of 360,000 active | activation, % at 2 µM | HEK293 T-REx D1 cells, calcium flux, agonist mode; in the data active means activation above about 30%
#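 Tetracycline-induced HEK293 TREx D1 cells, force-coupled to calcium signalling, were dye-loaded with a no-wash calcium kit. Compound was pin-added after a 10 s baseline. Fluorescence was read kinetically at 1 cycle/s for 180 s, with calcium rises flagged as agonism.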
# A number is an active result; - = inactive; . = no result given. Rows were chosen to be rich in hits. Some 6% of all compounds tested hit in one or more screens of this group.
SMILES,DRD3 agonist,D1 potentiator,D1 antagonist,D3 antag,D1 ag
CCSc1nnc(NC(=O)C2C3CCC(C3)C2C(=O)O)s1 (stereo not drawn),-,-,-,-,-
CC(C)(C)OC(=O)NCc1ccc(CNC(=O)c2nc[nH]c2C(=O)N2CCN(C(=O)OC(C)(C)C)CC2)cc1,43.1,-,.,-,-
O=C(CCc1ccccc1)NCCCN1CCOCC1,-,-,-,-,-
O=c1ccc2cccc([N+](=O)[O-])c2[nH]1,-,.,.,-,.
COc1ccc(CC(=O)N/N=C(\C)c2cccnc2)cc1,-,-,-,-,-
COC(C[C@@H](O)C[C@@H](O)COCc1ccccc1)OC,-,-,-,-,-
CC[C@H](C)/C=C(C)/C=C/C1=CC2=CC(=O)[C@]3(C)OC(=O)[C@@H](C(C)=O)[C@@H]3C2=CO1,-,-,-,-,42
O=C1c2ccccc2C(O)(Cc2ccccc2)N1CCCN1CCOCC1 (stereo not drawn),-,-,-77,-,-
O=C(Nc1c2c(nn1-c1ccc(F)cc1)CS(=O)C2)c1ccc2c(c1)OCO2 (stereo not drawn),-,-,-,-,-
CCOC(=O)C1=C(Cn2cnc3ccccc32)NC(=O)NC1c1ccc(OC)cc1 (stereo not drawn),-,-,-,-,-
O=C(Oc1ccc(Cl)c2cccnc12)c1cccnc1,-,-,-,-70,-
O=C(Nc1ccc(Br)cc1)c1ccco1,-,-,-42.2,-,-
O=C(CCn1c(=O)sc2ccccc21)NCc1ccco1,-,-,-,-,78.8

# Source: PubChem BioAssay (National Center for Advancing Translational Sciences (NCATS))
